assay: osmotic lysis modulators in infected erythrocytes, primary screen, PSAC antagonist project, cell-based, P. falciparum Indochina, OD700, 3 h (AID 1156); conditions: higher = more signal, called active from +8 up or from −8 down

z-score, inactive:
COC(=O)C(CC#Cc1ccc2c(c1)[C@]1(C(=O)N2)[C@H](c2ccc(O)cc2)N2[C@H](c3ccccc3)[C@H](c3ccccc3)OC(=O)[C@H]2[C@@H]1C(=O)N1CCCCCCC1)C(=O)OC -0.677
CC(C)=CCCC(C)=CC(O)C1C=CC2C(=O)N(c3ccccc3)C(=O)C2N1Nc1ccccc1F (centres undefined) -0.391
CN(C)CCCCNC(=O)[C@H]1C[C@H]2C(=O)N[C@@H](CCCC[N+](C)(C)C)C(=O)N2[C@H]1c1ccc(O)cc1 -0.27
CN(C)CCCNC(=O)[C@@H]1c2ccccc2C(=O)N(C2CCCCC2)[C@H]1c1ccc(CO)cc1 1.67
CC(C)CNC(=O)[C@@H]1c2ccccc2C(=O)N(C2CCCCC2)[C@H]1c1ccc(CO)cc1 0.472
O=C1C2C=CC(C(O)c3ccco3)N(Nc3ccccc3)C2C(=O)N1c1ccccc1 (centres undefined) -0.284
COc1ccc([Si](C)(C)[C@@H]2[C@@H](CCn3cc([C@H](O)c4ccccc4)nn3)O[C@]3(C(=O)N(c4ccccc4)c4ccccc43)[C@H]2C)cc1 3.03
CCCNC(=O)[C@@]1(Sc2ccc(C)cc2)CC(=O)N(C2CCCCC2)[C@@H]1c1ccc(CO)cc1I 0.0133
COC(=O)C(CC#Cc1ccc2c(c1)[C@]1(C(=O)N2)[C@H](C(=O)Nc2nc3ccccc3s2)[C@H]2C(=O)O[C@H](c3ccccc3)[C@H](c3ccccc3)N2[C@@H]1c1ccc(OCCO)cc1)C(=O)OC 0.299
CC(=O)NCCCC[C@@H]1NC(=O)[C@@H]2C[C@H](C(=O)NCCCCCCN)[C@H](c3cccc(OCCO)c3)N2C1=O 0.819
COc1ccc([Si](C)(C)[C@H]2[C@H](CCO)O[C@@]3(C(=O)N(Cc4ccc(N5C(=O)c6ccccc6Oc6ccccc65)cc4)c4ccccc43)[C@@H]2C)cc1 -1.44
CCCCC=C[C@@H](NC(=O)c1ccccc1)c1ccccc1 0.893
COCCOC(=O)N1C(=O)[C@@]2(c3cc(C#CC4=CCCCC4)ccc31)[C@H](C(=O)N1CCCCCCC1)[C@H]1C(=O)O[C@H](c3ccccc3)[C@H](c3ccccc3)N1[C@@H]2c1ccc(OCCO)cc1 -0.26
COCCOC(=O)N1C(=O)[C@@]2(c3cc(C#CCNC(N)=O)ccc31)[C@H](c1ccc(O)cc1)N1[C@H](c3ccccc3)[C@H](c3ccccc3)OC(=O)[C@H]1[C@@H]2C(=O)N1CCN(c2ncccn2)CC1 0.528
COCCOC(=O)N1C(=O)[C@@]2(c3cc(C#CCCO)ccc31)[C@H](c1ccccc1OCCO)N1[C@H](c3ccccc3)[C@H](c3ccccc3)OC(=O)[C@H]1[C@@H]2C(=O)N1CCCCCCC1 0.431
CC(=O)N1CC(C(O)C2C=CC3C(=O)NC(=O)C3N2Nc2ccc(Cl)cc2Cl)c2ccccc21 (centres undefined) -0.0499
COc1cc2c(cc1OC)CN(C(=O)[C@@H]1[C@H]3C(=O)O[C@H](c4ccccc4)[C@H](c4ccccc4)N3[C@H](c3ccc(O)cc3)[C@@]13C(=O)Nc1ccc(C#CCCO)cc13)CC2 1.16
NCCCCCNC(=O)[C@H]1C[C@H]2C(=O)N[C@@H](Cc3ccccc3)C(=O)N2[C@H]1c1ccc(O)cc1 1.54
CC(C)OC(=O)CC(=O)CC(O)c1ccc([N+](=O)[O-])cc1 (centres undefined) 0.0451
CCCNC(=O)[C@@]1(C)c2ccccc2C(=O)N(Cc2ccccc2)[C@H]1c1ccc(CO)cc1 0.231
COC(=O)[C@@]1(Cc2ccc(OC)cc2)[C@H]2c3cc(C(=O)N4CCCC4)n(Cc4cc(C)n(C)n4)c3C[C@H]2CN1C(=O)c1ccccc1 0.63
C=CCC(OC(C)=O)[C@@H]1[C@@H](N(Cc2ccc(-c3cccc(C(F)(F)F)c3)o2)C(=O)c2ccc(C)cc2)c2cc(OCCCO)ccc2N1C(=O)Cc1ccc(OC)cc1 (some centres undefined) 0.636
CC(=O)n1cc(C(O)C2C=CC3C(=O)N(c4ccccc4)C(=O)C3N2Nc2ccc(C(C)C)cc2)c2ccccc21 (centres undefined) -0.43
C=CCC(OC(C)=O)[C@@H]1[C@@H](N(Cc2ccc(-c3ccccc3)cc2)C(=O)c2ccc(C)cc2)c2cc(OCCCO)ccc2N1C(=O)Cc1ccc2ccccc2c1 (some centres undefined) -1.45
